# Screens: PubChem BioAssay, National Center for Advancing Translational Sciences (NCATS)
# Vif-A3F inh = qHTS for Inhibitors of Vif-A3F Interactions: qHTS. Potency, µM (series often up to 46.1 µM), inactives show at the top dose activity, negative = active. hit rate 0.2% among 390,000. HeLa A3F-eYFP + Vif (tagged APOBEC3F with the HIV-1 protein that degrades it), YFP fluorescence increase; note: % of control where 0% means no effect; nearly all actives have a fitted effect of over 65% in size
#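 HeLa cells stably expressing A3F-eYFP plus Vif, plated and incubated overnight at 37 deg C, then exposed to compounds overnight at 37 deg C. Blocked degradation read as raised yellow fluorescence (Ex 488/Em 500-530).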
# Vif-APOBEC3G blk = qHTS for Inhibitors of Vif-A3G Interactions: qHTS; DNA dC->dU-editing enzyme APOBEC-3G (Homo sapiens), Q9HC16; Potency, µM (doses to about 46.1 µM), for inactives: at the highest dose activity, negative = active, most hits filed as inhibitors; HeLa A3G-eYFP + Vif (tagged APOBEC3G with the HIV-1 protein that degrades it), YFP fluorescence, overnight; hit rate 0.076% among 410,000; note: % is set by controls: 0 for no effect and ±100 for the full control effect; nearly all actives have a fitted effect of over 60% in size
# Target sequence (Q9HC16 whole entry, looked up): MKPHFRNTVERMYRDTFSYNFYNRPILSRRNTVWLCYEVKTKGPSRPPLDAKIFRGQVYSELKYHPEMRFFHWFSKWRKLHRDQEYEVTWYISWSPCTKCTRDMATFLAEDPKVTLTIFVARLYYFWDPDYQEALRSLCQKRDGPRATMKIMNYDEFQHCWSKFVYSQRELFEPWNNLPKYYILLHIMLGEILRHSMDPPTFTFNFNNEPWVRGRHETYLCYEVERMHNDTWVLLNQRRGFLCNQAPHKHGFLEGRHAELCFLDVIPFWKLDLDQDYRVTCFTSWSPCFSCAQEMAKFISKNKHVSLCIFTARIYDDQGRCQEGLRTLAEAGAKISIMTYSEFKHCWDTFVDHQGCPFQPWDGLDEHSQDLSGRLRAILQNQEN
#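 Read-out is eYFP fluorescence (Ex 488/Em 500-530) from Vif-expressing HeLa A3G-eYFP cells; more signal means A3G escaped Vif-mediated degradation. Cells plated overnight, compound pinned in, incubated overnight at 37 deg C.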
# Abeta yeast res = qHTS for compounds that reverse cellular toxicity of Amyloid beta (A-beta) peptide in yeast: Primary Screen. yeast expressing A-beta42, growth rescue, OD600, 48 h; response scale: 0% DMSO, 100% iron-clioquinol control. Potency, µM (doses to about 46.1 µM), most hits filed as activators. hit rate 0.063% among 410,000; note: nearly all actives have a fitted effect of over 55% in size
#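 Yeast A-beta toxicity model in growth medium with pinned compounds, 48 h at 30 C; growth read as absorbance at 600 nm. Normalized to FeCl3/clioquinol equimolar mix (positive) and DMSO (negative).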
# FUS yeast rescue = qHTS for Suppressors of FUS Proteinopathy: Primary screen using FUS-linked yeast assay. hit rate 0.24% among 390,000. S. cerevisiae FUS-expressing, growth rescue, OD600, 24 h. Potency, µM (doses to about 76.6 µM), most hits filed as activators. AID 1347120, 2019;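 note: plate controls were DMSO vehicle for no effect and reference control for full effect; nearly all actives have a fitted effect of over 55% in size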
#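 Yeast FUS proteinopathy model; galactose-induced FUS (2%), starting OD 0.005. Cpds in dilution series, 24hr, 30C, 99% humidity. Abs 600 nm growth. Pos ctrl CP55940 (top 92uM final); neg ctrl DMSO.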
# PINK1 modulator = A Quantitative High throughput Screen to Identify Chemical Modulators of PINK1 Expression | PINK1 immunofluorescence, high-content cytometry, 24 h | Potency, µM (top dose mostly 76.6 µM), for inactives: at the highest dose activation (PINK1 increase), usual class: activators | hit rate 0.2% among 410,000; active = well fitted activation curve with a large enough effect; inconclusive = small, poorly fitted or top-dose-only effect; cell line not stated here; note: % of control where 0% means no effect; nearly all actives have a fitted effect of over 65% in size
#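 Decision-based qHTS: stable cells, 24 h exposure to five compound concentrations, CCCP as control. Fixed cells stained for PINK1 plus nuclear, mitochondrial and cell markers, cytometer read.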
# GRP78 ERSR act = qHTS for Inducers of the Endoplasmic Reticulum Stress Response (ERSR) in Human Glioma: qHTS; AID 602332, 2012; Potency, µM, inactives show at the top dose activation, actives largely listed as activators; U87-MG GRP78 promoter luciferase reporter, 16 h; hit rate 0.02% among 420,000; note: series mostly up to about 76 µM; % of control where 0% means no effect; nearly all actives have a fitted effect of over 35% in size
#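 Stably transfected U87-MG human glioma cells carrying a GRP78-based luminescent sensor were seeded at 1000 cells/well, pin-dosed with compounds and incubated 16 h. Luciferase reagent was then added, and end-point luminescence was read after 10 min at room temperature.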
# * hit, by the source's call; i = inactive; u = inconclusive; x = no result shown; ! = not active in a repeat; [ ] = dose if it differs, or a comment. This is a sample that favours compounds with a hit; in the whole collection about 0.69% have one here. Unless noted, calls come from the whole dose curve; as a rule, active = well fitted curve in the direction sought with a large enough effect; inconclusive = small, poorly fitted or top-dose-only effect, or another doubt; inactive = no such curve, though single readings can be large; an effect the other way counts as inactive or inconclusive. Potency is the fitted concentration of half-maximal effect.
SMILES,Vif-A3F inh,Vif-APOBEC3G blk,Abeta yeast res,FUS yeast rescue,PINK1 modulator,GRP78 ERSR act
COc1cccc(-c2sc3ccc(OC)cc3c2-c2ccc(OCCN(C)C)cc2)c1,6%,2%,i,32µM*,-1%,-10%
COc1cc(=O)n2c(c1C(=O)N(C)Cc1nonc1C)CCN(Cc1cccc(Cl)c1)CC2,x,x,x,x,1%,-4%
OCCN1CCN(Cc2ccc3c(c2)CN(Cc2cccc4ncccc24)CCO3)CC1,x,x,x,x,0%,-1%
FC(F)(F)c1cnc(NNC(=S)Nc2ccc(Cl)cc2)c(Cl)c1,-5%,-4%,i,i,11µM*,-11%
CC(C)c1ccc(NC(=O)CSC2=Nc3ccccc3C3=NC(CC(=O)NC4CCCCC4)C(=O)N23)cc1 (stereo not given),0%,-17%,i,32µM*,1%,-4%
CC(=O)Nc1ccc(S(=O)(=O)N2CCCc3ccccc32)cc1,-4%,u,i,i,3.2µM*,-5%
Cc1ccc2nc(-c3cccc(SC4CCCCC4)c3)c(NCc3ccccc3)n2c1,u,-1%,i,i,25µM*,-7%
Cc1ccc(NC(=O)/C(C#N)=C/c2ccc(C)s2)c(C)c1,u,11µM*,i,i,12%,-2%
Cc1ccc(S(=O)(=O)NC(C)(C)CN2CCC(Cc3ccccc3)CC2)cc1,-6%,1%,i,i,40µM*,-8%
COc1ccc(Nc2nc3cc(C)ccc3cc2C#N)cc1,22µM*,u,i,i,8%,-1%
CC(C)(C)OC(=O)N1CCC(N[C@@H](Cc2c[nH]c3ccccc23)C(=O)NCC(c2ccccc2)c2ccccc2)(C(=O)NC2CCCCC2)CC1,x,x,x,10µM*,x,x
O=C(Nc1ccc(F)cc1)C(c1cc2ccccc2o1)N1CCN(C(=O)c2ccco2)CC1 (stereo not given),x,x,i,22µM*,x,x
O=C(O)c1ccccc1C(=O)N1N=C2/C(=C/c3cccc([N+](=O)[O-])c3)CCCC2C1c1cccc([N+](=O)[O-])c1 (stereo not given),-3%,0%,i,25µM*,0%,0%
CC(C)NC(=O)COC(=O)c1cncc(Br)c1,2%,1%,i,i,0%,-5%
COc1ccc(C(=O)NNC(=S)NC(=O)/C=C/c2cccs2)cc1,-10%,-3%,8.9µM*,i,2%,-5%
CN(C)c1ccc(/C=C/c2cccc[n+]2[O-])cc1,u,-5%,i,i,-1%,-7%
C/C(CC(=O)Nc1ccccn1)=N\NC(=O)c1ccc2ccccc2c1,4%,-6%,i,x,17%,0%
COc1cccc(NC(=O)CSC2=Nc3ccccc3C3=NC(CC(=O)NCc4ccccc4OC)C(=O)N23)c1 (stereo not given),2%,-2%,i,35µM*,7%,-2%
C=CCOC(=O)C1=C(C)NC(C)=C(C(=O)OCC=C)C1c1cn(-c2ccccc2)nc1-c1ccco1,-13%,8.9µM*,i,i,12%,-7%
O=c1c2ccccc2sc2nc(C3CCCCC3)n(Cc3ccco3)c(=O)c12,-9%,0%,i,i,-4%[38.3 µM],-3%
Cc1c(C(=O)NCC2(c3ccccc3)CCOCC2)cnn1-c1nccc(-c2ccco2)n1,x,x,x,x,0%,0%
Cc1ccc(NC(=O)c2ccc(NCCCN3CCC(C)CC3)c([N+](=O)[O-])c2)cc1F,10µM*,-26%,i,i,u,-8%
CCOCCn1c(CC)nc2ccccc21,-5%,-1%,i,i,0%,-1%
Cc1[nH]c2ccccc2c1/C=C/c1cnc2ccccc2n1,x,u,x,x,x,5%
Cc1ccc2[nH]c3c(c2c1)CN(C(=O)CC1(c2ccccc2)CC(=O)N(Cc2cccnc2)C1=O)CC3 (stereo not given),x,x,x,x,3%,0%
SMILES,Vif-A3F inh,Vif-APOBEC3G blk,Abeta yeast res,FUS yeast rescue,PINK1 modulator,GRP78 ERSR act
O=C(O)c1ccccc1C(=O)Nc1ccc(Br)c(C(F)(F)F)c1,-2%,4%,i,i,-1%,-4%
COc1ccc(CN2CCOc3ccc(CN4CCC(Oc5cccnc5)CC4)cc3C2)c(F)c1,x,x,x,x,1%,-1%
COC(=O)[C@@]12C[C@@H](CC(=O)NCc3cccc4ccccc34)C(=O)N(Cc3cccc4ccccc34)C1=CCC(C)(C)C2,x,x,i,i,x,x
C=CCN1C(=O)c2cccc3c(N4CCCCC4)ccc(c23)C1=O,7.1µM*,u,i,i,21%,4%
COC(=O)C1=C(C(=O)OC)[C@]2([C@H]3CC=CCN[C@@H](Cc4ccccc4)C(=O)N3Cc3ccccc3)C=C[C@H]1O2,2%,-5%,i,22µM*,1%,-7%
Cc1nc2ccc(NC(=O)c3ccc(Cl)c(S(=O)(=O)N(C)c4ccccc4)c3)cc2s1,u,u,i,i,4%,-4%
Cc1ccc2cc3c(N)c(C(=O)Nc4c(C)[nH]c(=O)[nH]c4=O)sc3nc2c1,u,u,i,i,32µM*,-3%
O=[N+]([O-])c1ccccc1S(=O)(=O)Nc1ccc(-c2ccc(N3CCOCC3)nn2)cc1,13µM*,-12%,i,u,2%,4%
COc1ccc(C(=O)NCC2Cc3cc(C)cc(-c4cc(C(C)=O)ccc4F)c3O2)c(OC)c1OC (stereo not given),x,x,x,x,0%,-1%
OC1(c2ccc3c(c2)CN(Cc2nccs2)CCO3)CCN(c2ccccc2F)CC1,x,x,x,x,0%,2%
COc1cc(-c2ccc(C(F)(F)F)cn2)cc2c1OCCN(S(=O)(=O)C[C@]13CC[C@H](CC1=O)C3(C)C)C2,x,x,x,x,1%,-2%
CCN(CC)c1ccc(/C=N/N2CC(=O)NC2=S)cc1,u,3%,i,i,40µM*,-1%
COc1cccc(-c2ccnc(-n3ncc(C(=O)NCC4(N5CCCCC5)CCCC4)c3C)n2)c1,x,x,x,x,1%,-5%
COc1ccc(-c2cnc3c(NC=O)cc(-c4ccccc4)cn23)cc1OC,x,1.8µM*,i,i,2%,-1%
NCCCCC(NC(=O)C1CCCN1C(=O)C1CSSCC(N)C(=O)NC(Cc2ccccc2)C(=O)NC(Cc2ccccc2)C(=O)NC(CCC(N)=O)C(=O)NC(CC(N)=O)C(=O)N1)C(=O)NCC(N)=O (stereo not given),x,x,x,x,x,4%
